Screening data deposited in PubChem BioAssay by National Center for Advancing Translational Sciences (NCATS).
KB-3-1 cytotox – qHTS assay for MDR1-selective chemotherapeutics: Primary screen using the parental adenocarcinoma cell KB-3-1 | 400,000 compounds, 1.4% hits | KB-3-1 viability, CellTiter-Glo ATP luminescence, 72 h | Potency, µM (top dose mostly 46.1 µM), hits mostly cytotoxic; also: nearly all actives have a fitted effect of over 60% in size
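Cytotoxicity measured as CellTiter-Glo luminescence after 72 h at 37 C. Compound titrations were pinned onto drug-naive KB-3-1 parental adenocarcinoma cells grown in DMEM with 10% FBS, and normalized data fitted to concentration-response curves.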
TDP1 cell CPT – qHTS for Inhibitors of human tyrosyl-DNA phosphodiesterase 1 (TDP1): qHTS in cells in presence of CPT | chicken DT40 Tdp1-/-;hTDP1 cells + 20 nM CPT, ATP luminescence, 48 h | Potency, µM (titrated, usually from 46.2 µM), inactives show top-dose activity change, negative = growth inhibition, actives largely listed as inhibitors | 420,000 compounds, 12% hits; also: nearly all actives have a fitted effect of over 55% in size
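Chicken DT40 Tdp1-/- cells stably complemented with human TDP1 were seeded at 400 cells/well in medium containing 20 nM camptothecin, exposed to pin-transferred compounds, and grown at 37 °C for at least 48 hr. Viability was read as ATP luminescence.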
KB-V1 MDR tox – qHTS assay for MDR1-selective chemotherapeutics: Primary screen using the drug-selected MDR subline cells KB-V1; KB-V1 MDR cells viability, CellTiter-Glo, 72 h; Potency, µM (top dose mostly 46.1 µM), hits mostly cytotoxic; 400,000 compounds, 3.4% hits; also: nearly all actives have a fitted effect of over 60% in size
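Potencies derive from concentration-effect curves fitted to normalized luminescence (CellTiter-Glo) of KB-V1 cells treated for 72 h at 37 degrees C in phenol-red-free DMEM containing 10% FBS.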
TDP1 cell noCPT – qHTS for Inhibitors of human tyrosyl-DNA phosphodiesterase 1 (TDP1): qHTS in cells in absence of CPT; DT40 Tdp1-/- hTDP1 cells, no CPT, ATP luminescence, 48 h; Potency, µM (doses to about 46.2 µM), for inactives: at the top dose activity change, negative = growth inhibition, usual class: inhibitors; 420,000 compounds, 15% hits; AID 686978, 2013; also: nearly all actives have a fitted effect of over 55% in size
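DT40 Tdp1-/-;hTDP1 cells, no CPT (DMSO vehicle only), 400 cells/well; compounds pin-transferred; ≥48 hr, 37 °C; CellTiter-Glo 30 min RT dark, luminescence read.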
HT1080 IDH1KD tx – qHTS for induction of synthetic lethality in tumor cells producing 2HG: qHTS for the HT-1080-IDH1KD cell line; 360,000 compounds, 2% hits; Potency, µM (doses to about 46.1 µM), without a hit: at the highest dose activity, negative = toxicity, most hits filed as cytotoxic; HT-1080 IDH1 knockdown viability, ATP luminescence, 48 h; AID 686971, 2013;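 also: 0% = DMSO wells and -100% = cell-free medium wells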
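Luminescent ATP read-out (CellTiter-Glo, 10 min at room temperature) after 48 h compound exposure at 37 °C gave viability of IDH1-knockdown HT-1080 cells. Activity was normalised to DMSO and cell-free wells, then fitted as concentration-response curves.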
HT1080-NT tox – qHTS for induction of synthetic lethality in tumor cells producing 2HG: qHTS for the HT-1080-NT fibrosarcoma cell line; HT-1080-NT fibrosarcoma viability, CellTiter-Glo ATP luminescence, 48 h; 360,000 compounds, 1.6% hits; Potency, µM (highest dose often 46.1 µM), for the others: at the highest dose activity, negative = less viability, hits mostly cytotoxic;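 also: NT is the 2HG producing partner of a matched IDH1 knockdown line; 0% = DMSO-treated cells and -100% = media-only wells without cells; nearly all actives have a fitted effect of over 55% in size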
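Toxicity toward the 2HG-producing NT line was scored as %Activity, normalised to DMSO and no-cell wells, from CellTiter-Glo luminescence after 48 hours' treatment.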
* marks the source's active call; other numbers are inactive results; i = inactive; ? = inconclusive; . = not tested or not shown; [ ] = remark or other dose. Only some compounds are listed: those with a hit (about 19% of all), similar ones and a draw of the others. Calls follow the shape of the dose curve; as a rule, active = well fitted curve in the direction sought with a large enough effect; inconclusive = small, poorly fitted or top-dose-only effect, or another doubt; inactive = no such curve, though single readings can be large; an effect the other way counts as inactive or inconclusive. Unless noted, % is scaled to controls: 0 for no effect and ±100 for the full control effect; potency is read from the fitted curve at half-maximal effect.

SMILES	KB-3-1 cytotox	TDP1 cell CPT	KB-V1 MDR tox	TDP1 cell noCPT	HT1080 IDH1KD tx	HT1080-NT tox
CCOC(=O)CCc1ccc(NC(=O)/C=C/c2ccc([N+](=O)[O-])o2)cc1	?	1.8µM*	?	3.3µM*	2.9µM*	8.2µM*
Cc1ccccc1C(=O)Nc1ccc2nc(N3CCCCC3)cc(C)c2c1	i	?	i	21µM*	.	.
O=C(c1c(O)c2ccc(Cl)cc2[nH]c1=O)C1CC1	.	9%	.	2%	.	.
O=C(NC1(C(F)(F)F)NC(=O)N(CCc2ccccc2)C1=O)c1ccc(Cl)cc1 (stereo not drawn)	i	21µM*	i	?	.	.
CCc1ccc(S(=O)(=O)c2cn(CC(=O)Nc3cccc(C)c3)c3ccc(Cl)cc3c2=O)cc1	i	2%	?	-27%	.	.
COc1ccc(N(CC(=O)NCc2ccccc2Cl)S(=O)(=O)c2c(C)nn(C)c2C)cc1	i	-6%	i	?	.	.
COc1ccc(N(CCC#N)S(=O)(=O)c2cccc3nsnc23)cc1	i	-12%	i	-23%	13%	8%
CCCCOc1ccc(CC(=O)NOC)cc1	i	-3%	i	-11%	.	.
CCc1ccc(NC(=O)c2ccc(F)c(S(=O)(=O)NC3CCCCCC3)c2)cc1	.	?	.	21µM*	.	.
COc1ccc(CC(=O)Nc2ccc3nc(N4CCCCC4)cc(C)c3c2)cc1	i	23µM*	i	?	.	.
CCc1nc(N2CCC(C)CC2)c2oc3ccccc3c2n1	i	?	9.2µM*	?	?	?
CC1Oc2ccccc2C=C1/C=N/NC(=O)c1ccccc1 (stereo not drawn)	i	9.2µM*	i	26µM*	-2%	-22%
COc1ccc(C(=O)Nc2ccc(OCC(F)(F)C(F)F)c(C(F)(F)F)c2)cc1OC	?	11µM*	?	11µM*	?	?
COC(=O)C(Cc1ccccc1)NC(=O)CCNC(=O)c1ccco1 (stereo not drawn)	i	4%	i	-5%	4%	1%
COc1ccc(CN(CC2CCC(C(=O)O)CC2)C(=S)Nc2cc(C)ccc2C)cc1 (stereo not drawn)	i	-15%	i	-5%	-11%	-21%
COc1ccc([C@H]2N[C@]3(CCCN(Cc4ccc(Br)cc4)C3=O)[C@H]3C(=O)N(Cc4ccccc4)C(=O)[C@@H]23)cc1	i	?	i	15µM*	-22%	-20%
Cc1ccc(/C=N/N=C2\SCC(=O)N2CC2CC2)cc1	i	0%	i	-6%	-2%	-3%
O=C(CCNC(=O)c1ccc(Cl)cc1)Nc1cccc(S(=O)(=O)N2CCCCC2)c1	i	18µM*	i	23µM*	4%	4%
CCCc1nc2ccccc2c(=O)n1-c1c(C)n(C)n(-c2ccccc2)c1=O	i	26µM*	i	18µM*	8%	16%
CCN(CC(=O)NCc1cccs1)C(=O)c1ccc(-c2cccc(C(F)(F)F)c2)o1	i	?	i	?	?	?
CCN(CC)CCN(CC)c1ccc(/C=C/c2ccnc3ccccc23)cc1	i	-91%	i	4.5µM*	.	.
CCOc1ccc(S(=O)(=O)NN2Cc3ccccc3C2=N)cc1	i	-18%	i	-29%	-2%	-1%
COC(=O)C1CCN(c2nc(CN(C)C3CCOC3)nc3cc(OC)c(OC)cc23)CC1 (stereo not drawn)	.	11%[9.04 µM]	.	-26%	.	.
CCc1ccccc1NC(=O)Nc1ccc2c(c1)OCO2	i	-11%	i	13%	19%	10%
CC(CCc1ccccc1)NC(=O)COC(=O)c1cccc2ccccc12 (stereo not drawn)	i	-3%	i	-4%	14%	16%
SMILES	KB-3-1 cytotox	TDP1 cell CPT	KB-V1 MDR tox	TDP1 cell noCPT	HT1080 IDH1KD tx	HT1080-NT tox
Cc1ccc(/C=C/c2nc3ccccc3[nH]2)cc1	.	10µM*	.	13µM*	.	.
O=C(COC(=O)CC1CCCC1)Nc1ccc(Br)cc1F	i	-2%	i	-24%	10%	-2%
CCOC(=O)C1CCCN(C(=O)c2ccc3c(=O)n(Cc4ccccc4OC)c(=S)[nH]c3c2)C1 (stereo not drawn)	?	?	i	18µM*	?	-26%
CCOc1ccc(NC(=O)CSc2nc3ccccc3c(=O)n2CCC(=O)NC2CCCCC2)cc1	i	-14%	i	-8%	.	.
CC1CCCC(C)N1C(=O)Cn1cc(/C=C2/C(=O)Nc3ccccc32)c2ccccc21 (stereo not drawn)	i	18µM*	i	21µM*	?	?
COc1cccc(C(c2nnnn2CC2CCCO2)N2CCN(C(=O)c3ccco3)CC2)c1OC (stereo not drawn)	i	-14%	i	?	-2%	15%
CCC1=Nc2cc(C(=O)NCc3ccc(C)cc3)ccc2Sc2ccc(C)cc21	.	7.3µM*	.	8.2µM*	.	.
Cc1cc(-c2nnc(SCC(=O)Nc3cccc(Cl)c3)n2N)n[nH]1	i	-11%	i	-21%	-4%	-1%
CCc1nnc2c(N3CCN(c4cccc(C(F)(F)F)c4)CC3)nc3ccccc3n12	i	21µM*	?	21µM*	.	.
Cc1ccc(C)c(N2CCN(CCCNC(=O)CCn3c(=O)c4cccn4c4cccnc43)CC2)c1	?	?	i	?	-23%	-14%
C=CCn1c2ccccc2c2nnc(SCC(N)=O)nc21	i	-9%	i	7%	-11%	-6%
Cc1ccccc1CN1C(=O)c2ccccc2Sc2ccc(C(=O)N3CCOCC3)cc21	.	?	.	18µM*	.	.
COC(=O)c1cc(Br)c(=O)n(CCN2CCCC2)c1	i	9%	i	-19%	-2%	1%
Cc1cc(OCC(=O)NNC(=O)c2cccnc2)cc(C)c1Cl	i	?	i	11%	2%	-5%
Cc1ccc(NC(=O)c2c(C)oc3ccc(O)c(CN(C)Cc4ccccc4)c23)c(C)c1	.	16µM*	.	15µM*	.	.
Cc1noc(N)c1C1(O)C(=O)N(C(C)C)c2ccccc21 (stereo not drawn)	i	7%	i	-3%	1%	-5%
Cc1ccccc1C(=O)N1CCC(C(=O)Nc2ccc3c(c2)OCO3)CC1	i	?	?	?	1%	-4%
